Assay results taken from PubChem BioAssay AID493240 (Broad Institute, 2011).
Hit rate of the full screen: of about 1,300 compounds, about 270 (21%) were called active. No rule for the calls is given here. Not all results are given here. Results with a measured potency or affinity are listed apart.

Assay: cytotoxicity in parental SK-MEL-5 melanoma cells – cell-based, CellTiter-Glo, cherry-picked, set 3, orthogonal assay for MITF inhibitor project, dose response (AID 493240)
Details: SK-MEL-5 viability, ATP luminescence (CellTiter-Glo), 24 h; series mostly up to 35 µM

SMILES	outcome
CCOc1ccc(-c2noc(CCC(=O)O)n2)cc1	inactive
COc1cccc(C(=O)N/N=C(/c2ccccc2)c2ccccn2)c1	inactive
CS(=O)(=O)c1ncc(Cl)c(C(=O)Nc2ccc(N3CCOCC3)cc2)n1	inactive
O=C(Nc1ccc2ncccc2c1)c1ccccc1Br	inactive
CC(=O)Nc1ccc(NC(=O)c2nc(S(=O)(=O)Cc3ccccc3)ncc2Cl)cc1	inactive
O=C(Nc1ccc(F)cc1)c1nc(S(=O)(=O)Cc2ccccc2)ncc1Cl	inactive
COc1ccc(/C=N/N=C2/SCC(=O)N2Cc2ccccc2)cc1	inactive
Cc1ccc(C)c(S(=O)(=O)N2CCN(Cc3ccc(O)c4ncccc34)CC2)c1	inactive
CC1CCCC(NC(=O)NC(=O)CCl)C1C (stereo not drawn)	inactive
Cc1ccc(-c2cn3cc(C)ccc3n2)cc1	inactive
O=C(O)c1cccc(NC(=S)N/N=C/c2ccccn2)c1	inactive
CC1=NOC(=O)/C1=C\c1ccc(-c2cccc(Cl)c2)o1	inactive
CC(C)[C@H](NC(=O)OC(C)(C)C)c1nnc(S(=O)(=O)Cc2c(F)cccc2Cl)o1	inactive
C/C(=N\NC(=O)C1COc2ccccc2O1)c1ccccn1 (stereo not drawn)	inactive
Cc1cc(C)c2c(N)c(C(=O)Nc3ncc(C)s3)sc2n1	inactive
CC(OC(=O)c1ccc([N+](=O)[O-])s1)C(=O)NC1CCCCC1C (stereo not drawn)	inactive
Clc1c(-c2ccccc2)nc2ccccn12	inactive
Cn1nnnc1Sc1ncnc2scc(-c3ccc[nH]3)c12	inactive
C=C1CCC[C@]2(C)C[C@H]3OC(=O)C(CN4CCCCC4CO)[C@H]3CC12 (stereo partly drawn)	inactive
CCOc1cc(/C=N/Nc2cccc(C(=O)O)c2)ccc1OC(=O)c1ccccc1	inactive
CCOc1cc(/C=C2/NC(=S)NC2=O)ccc1OCc1ccc([N+](=O)[O-])cc1	inactive
COc1cc(/C=N/NS(=O)(=O)c2ccc3ccccc3c2)ccc1OCc1ccc(C(=O)O)cc1	inactive
COc1cc(/C=N/NS(=O)(=O)c2ccc(C)cc2)ccc1OCc1cccc(C(=O)O)c1	inactive

SMILES	outcome
O=C(Cn1nnc(-c2ccccc2Cl)n1)N1CCCCC1	inactive
CC(C)OC(=O)CSc1nc2cc3c(cc2cc1C#N)OCO3	inactive
CCOc1ccc(OCc2ccc(C(=O)N/N=C(\C)c3ccccn3)cc2)cc1	inactive
C/C(=N\NC(=O)Cc1ccc(Cl)cc1)c1ccccn1	inactive
O=C(Nc1nc2ccccc2s1)Nc1ccc(F)cc1F	inactive
O=C(Nc1ccccc1)O/N=C/c1ccc(F)cc1	inactive
O=C(N/N=C/c1ccccc1)c1ccco1	inactive
CCC(=O)OCCNc1cc(Sc2nc3ccccc3[nH]2)c2nonc2c1[N+](=O)[O-]	inactive
Cc1cc(C)nc(S/C=C/C(=O)c2ccccc2F)n1	inactive
CC(=O)N/C(N)=N/c1nc2cc(C)ccc2o1	inactive
COc1ccccc1N1CCN(/N=C/c2ccc([N+](=O)[O-])cc2)CC1	inactive
CN(c1ccc(O)cc1)c1nc(O)c(C2=c3ccccc3=NC2=O)s1	inactive
CCOC(=O)C1CCCN(C(=O)C2CCN(S(=O)(=O)CC)CC2)C1 (stereo not drawn)	inactive
Nc1ccc(-c2nc3ccc(C(=O)O)cc3s2)cc1	inactive
Cn1c(COc2ccccc2)nc2ccccc21	inactive
COCc1nc(-c2ccc(-c3ccccc3)nc2OC)no1	inactive
Brc1cccc(/C=N/Nc2nn[nH]n2)c1	inactive
CC(C)=CCc1c(O)ccc2c1OC(c1ccc(O)c(O)c1)CC2=O (stereo not drawn)	inactive
O=C(Nc1cc2c(cc1Cl)OCCO2)c1ccco1	inactive
CCOc1ccc(-n2c(C)cc(C(=O)CCl)c2C)cc1	inactive
COc1ccc(-n2c(C)cc(C(=O)CCl)c2C)cc1	inactive
CCN(CC)CC(=O)Nc1scc2c1c(=O)oc1ccccc12	inactive
CCN(Cc1ccc(OC)c(F)c1)C(=O)CCl	inactive

SMILES	outcome
COc1ccccc1N(C(=O)CCl)c1cn(C(C)=O)c2ccccc12	inactive
O=C(c1ccc(F)cc1)C(CN1CCOCC1)c1ccccc1 (stereo not drawn)	inactive
Cn1nnnc1Sc1ncnc2scc(-c3ccc(F)cc3)c12	inactive
Cn1nnnc1Sc1ncnc2scc(-c3ccsc3)c12	inactive
O=C(NC1=NCCS1)c1ccc(Cl)c(Cl)c1	inactive
O=C(Nc1ccc2nc(-c3ccccc3)[nH]c2c1)c1ccco1	inactive
O=C(/C=C\Nc1ccc2c(c1)OCO2)c1ccccn1	inactive
COc1ccc(C(=O)/C=C/Nc2ccccn2)cc1	inactive
CCN(CC)Cc1c(O)ccc2c1O/C(=C\C=C\c1ccccc1)C2=O	inactive
Cc1cc(/C=C(\C#N)C(=O)O)c(C)n1CC(C)C	inactive
CN(C)c1ccc(/C=N\NC(=O)c2cccc3cc[nH]c23)cc1	inactive
Cc1ccc(-c2nc(C#N)c(NCc3ccco3)o2)cc1	inactive
Cc1ccccc1OCC(=O)Nc1cccc(C(=O)O)c1	inactive
COc1ccccc1/C=C/C=N/NC(=O)c1cccs1	inactive
O=C(Nc1ccc2oc(-c3cccnc3)nc2c1)c1ccc([N+](=O)[O-])o1	inactive
Cc1cc(NC(=O)c2ccc([N+](=O)[O-])o2)ccc1NC(=O)c1ccco1	inactive
CC(C)c1ccc(/C=C2\SC(=S)N(CCC(=O)N3CCCCC3CCO)C2=O)cc1 (stereo not drawn)	inactive
CN(C)S(=O)(=O)c1cccc(NC(=O)CSc2nc3c(cc2C#N)C(=O)CC(C)(C)C3)c1	inactive
O=C(CCC(=O)c1ccc[nH]1)c1ccc(Cl)cc1	inactive
CCOC(=O)N1CCN(C(=O)c2ccc(Cn3c(=S)[nH]c4ccc(Br)cc4c3=O)cc2)CC1	inactive
C=CCNc1nc(-c2ccccn2)nnc1-c1ccccc1	inactive
Cc1cc(C)c2nc3nc(C)cc(C)c3c(N)c2c1	inactive
N#C/C(=C\C=C\c1ccccc1[N+](=O)[O-])C(=O)NCc1ccccc1	inactive

SMILES	outcome
Cc1cc(Cl)ccc1OCCCC(=O)N1CCOCC1	inactive
Cc1cccc(N(O)C(=O)Nc2cccc(Cl)c2)c1	inactive
Nc1c(-c2ccccc2)cnc2c(-c3ccccc3)cnn12	inactive
CC(=O)c1ccc(Sc2nnnn2-c2ccccc2)c([N+](=O)[O-])c1	inactive
Cc1ccc(-c2noc(-c3ccno3)n2)cc1	inactive
Cc1cc(-n2c(C)cc(C(=O)CCl)c2C)no1	inactive
Cc1ccc(OCCCCN2CCCCC2)c(Br)c1	inactive
Clc1ccccc1CSc1nnc(-c2ccncc2)o1	inactive
c1ccc(C[n+]2cccc3c4ccccc4ccc32)cc1	inactive
CC1(C)Cc2c(sc(NC(=O)c3ccc4ncsc4c3)c2C(N)=O)C(C)(C)N1	inactive
CS(=O)(=O)c1ccc2nc(NC(=O)c3ccccc3)sc2c1	inactive
CCCN(CCC)C1=CC(=[N+]2CCCC2)CC(C)(C)C1	inactive
Cc1nc(Sc2nnnn2C)c2c3c(sc2n1)CCC3	inactive
COC(=O)c1ccc(-n2c(C)cc(C(=O)CCl)c2C)cc1	inactive
Cc1ccc2c(c1)COc1c3ccc(C(=O)O)cc3nn1-2	inactive
Nc1ccc(-c2cc3ccccc3c(=O)o2)cc1	inactive
Nc1c(-c2ccc(Cl)cc2)nnn1-c1ccccc1	inactive
Cc1ccc(NC(=O)c2cc(N3C(=O)C=CC3=O)ccc2N2CCOCC2)cc1	inactive
COc1cc(OC)cc(-c2oc(=O)c3cc(OC)c(OC)cc3c2C(F)(F)F)c1	inactive
O=C1c2ccccc2CN1c1ccccc1	inactive
Cn1c(/C=C/c2cccc([N+](=O)[O-])c2)c([N+](=O)[O-])c(=O)n(C)c1=O	inactive
O=C(O)c1cccc(NC(=O)c2cccc(NC(=O)C3CCCO3)c2)c1 (stereo not drawn)	inactive
Oc1cc(NCCN2CCOCC2)cc2cccnc12	inactive

SMILES	outcome
N#Cc1nc(/C=C/c2ccccc2)oc1NCCCN1CCOCC1	inactive
CC(C)(C)c1cc(NCCCn2ccnc2)n2ncc(-c3ccccc3)c2n1	inactive
O=c1c(Cl)c(Cl)cnn1Cc1ccc(F)cc1	inactive
Cc1c(NC(=O)C(C)OC(=O)c2ccc([N+](=O)[O-])s2)c(=O)n(-c2ccccc2)n1C (stereo not drawn)	inactive
Cc1cc(Sc2ncnc(N)c2[N+](=O)[O-])ncn1	inactive
Cc1ccc(OCC(=O)Nc2ccccc2F)cc1	inactive
Fc1cccc(Cl)c1CSc1nnc(-c2ccncc2)o1	inactive
CN(CCC#N)C(=O)COC(=O)c1ccccc1C(=O)c1ccc(Cl)c([N+](=O)[O-])c1	inactive
CCOC(=O)N1C(=O)[C@](CC)(c2ccccc2)N1C(=O)OCC	inactive
CC(C)C(=O)Nc1cccc(NC(=O)c2cc3ccccc3o2)c1	inactive
Cc1ccc(NC(=O)c2cc3ccccc3oc2=O)cc1S(=O)(=O)N(C)C	inactive
COc1ccc(N/N=C/c2c(C(=O)O)ccc3ccccc23)cc1	inactive
Cc1ccc(S(=O)(=O)Nc2cccc3cccnc23)cc1	inactive
CC1C/C(=C\c2cccnc2)C(=O)/C(=C/c2cccnc2)C1 (stereo not drawn)	inactive
C=C1C(=O)C=C[C@]2(C)C[C@@H]3OC(=O)[C@](C)(O)[C@H]3C[C@@H]12	inactive
Cc1ccc2nc(NC(=O)c3ccc(Br)o3)sc2c1	inactive
CC(C)C(NC(=O)OCc1ccccc1)C(=O)OCC(=O)N1CCCCC1 (stereo not drawn)	inactive
CCc1ccc(Nc2nc(C)cc(C)n2)cc1	inactive
CCOC(=O)c1ccc(NC(=O)c2nc(S(=O)(=O)Cc3ccccc3)ncc2Cl)cc1	inactive
CCOC(=O)c1ccc(NC(=O)Cc2cccs2)cc1	inactive
Cc1cc(O)ccc1Nc1nc(-c2cccnc2)cs1	inactive
Cc1c(C#N)c(O)n(CCO)c(=O)c1N=Nc1ccc2c(c1)COC2=O	inactive
N#Cc1cnc2sc3ccccc3n2c1=N	inactive

SMILES	outcome
O=C(NCCSc1ccccc1)c1ccccc1F	inactive
COCn1c(COc2ccccc2)nc2ccccc21	inactive
O=C(N/N=C/c1cccc(Oc2ccc([N+](=O)[O-])cc2[N+](=O)[O-])c1)c1cncc(Br)c1	inactive
CN(C)c1ccc(NC(=O)Nc2ccc3c(c2)nnn3C)cc1	inactive
CC1Cc2ccccc2N1C(=O)c1ccc(Br)o1 (stereo not drawn)	inactive
O=C(c1cc2ccccc2oc1=O)N1CCN(c2ncccn2)CC1	inactive
Cc1ccc(OCC(=O)Nc2cccc(C)n2)c(C)c1	inactive
CN(c1cccc(NC(=O)COc2ccc(Cl)cc2Cl)c1)S(C)(=O)=O	inactive
CCOc1ccccc1-c1nc(-c2ccc(C)nc2OC)no1	inactive
C=CCNC(=O)c1ccc2nc(Cc3ccc(OC)cc3)oc2c1	inactive
O=C(Nc1nc2cc3c(cc2s1)OCO3)C1=COCCO1	inactive
O=C(/C=C/c1ccc(Cl)cc1)c1ccc([N+](=O)[O-])o1	inactive
CCOCCCNC(=O)/C(C#N)=C/c1ccc(Cl)c([N+](=O)[O-])c1	inactive
Cc1nc2cc(NC(=O)Nc3cccc([N+](=O)[O-])c3)ccc2n1C	inactive
O=C(Cc1ccccc1)Nc1ccc(NC(=O)c2ccco2)nc1	inactive
CN(C)/C=N/c1ncc(C(=O)c2ccccc2)s1	inactive
C=C1C(=O)O[C@@]23[C@H]1CC[C@@H](C)[C@@H]2CC[C@@]1(C)O[C@@H]31	inactive
COc1ccc2oc3ccc(OC)cc3c(=O)c2c1	inactive
